Measured values published in ChEMBL document CHEMBL1157539, “Thousands of chemical starting points for antimalarial lead identification” (Nature, 2010).

Tests used:
Assay type in all cases: functional
Plasmodium falciparum [1] = assay: GSK_TCMDC: Inhibition of Plasmodium falciparum 3D7 in whole red blood cells, using parasite LDH activity as an index of growth. Test compounds present at 2uM
Plasmodium falciparum [2] = assay: GSK_TCMDC: Inhibition of Plasmodium falciparum Dd2 in whole red blood cells, using parasite LDH activity as an index of growth. Test compounds present at 2uM
HepG2 = assay: GSK_TCMDC: Percent inhibition of human HepG2 cell line. Test compounds present at 10uM.

Structure (SMILES)	Inhibition (Plasmodium falciparum [1]) [%]	Inhibition (Plasmodium falciparum [2]) [%]	Inhibition (HepG2) [%]
C=C(NC(=O)c1cc(C)cc(C)c1)C(=O)OC	95	0	21
COc1ccc2[nH]c(C)cc(=NN=Cc3cccc(F)c3)c2c1	100	100	2
CCCc1cc(=O)oc2cc(OC)c(C(=O)CC(C)C)c(OC)c12	81	67	3
COC(=O)c1ccc(C(=O)NCCCCN2CCC(c3ccc4c(c3OC)CCCC4)CC2)cc1-c1ccc(C(F)(F)F)cc1	93	19	24
O=C(Nc1ccc(Br)cc1)Nc1ccc(Cn2ncc(N3CCCNCC3)c(Cl)c2=O)cc1.O=C(O)C(F)(F)F	87	15	0
COc1ccc2ncc(F)c(CCN3CCC4(CC3)COC(c3cc5c(cn3)OCCO5)=N4)c2n1.O=C(O)C(=O)O	89	83	79
N=C(N)NN=CC(=O)Nc1cc([N+](=O)[O-])cc([N+](=O)[O-])c1.O=S(=O)(O)O	100	0	0
Cc1cccc(C(=O)Nc2ccnc(N3CCC(N(C)Cc4ccccc4)CC3)c2)c1.O=C(O)C(F)(F)F	93	2	12
CC1(CCc2ccccc2)N=C(Nc2ccc(Cl)cc2)N=C(N)C1c1ccc(Cl)c(Cl)c1 (stereo not drawn)	100	98	81
CC(Nc1nncc(-c2cccc(F)c2)n1)c1ccc(F)cc1 (stereo not drawn)	95	89	4
CCc1cccc(NC(=O)c2ccc(CN3CCCN(CC4CCCCC4)CC3)cc2)c1.O=C(O)C(F)(F)F	84	36	44
CCc1c(CCNCCCC(C)CCNCCc2ccc(OC)c(OC)c2CC)ccc(OC)c1OC.Cl (stereo not drawn)	100	27	99
CC(C)N(CCOc1ccc2c(c1)N(C(=O)Nc1cc(Br)cc(C(F)(F)F)c1)CC2)C(C)C.O=C(O)C(F)(F)F	100	100	8
Cc1cc(N[C@@H](Cc2ccccc2)C(=O)NCc2cccc(F)c2)nc(NCCc2ccccc2)n1.O=C(O)C(F)(F)F	100	73	7
CC(CN1CCN(C)CC1)C(=O)Nc1ccc(-c2cccc(-c3nc4ccccc4[nH]3)c2)cc1 (stereo not drawn)	94	81	4
O=C(Nc1cn(-c2ccc(OCc3cccc(F)c3)c(Cl)c2)c2ncncc12)c1ccncc1	100	81	13
COc1ccc2nccc([C@@H](O)CN3CCC(NCc4nc5ccccc5[nH]4)CC3)c2c1.O=C(O)C(=O)O	92	2	41
COc1ccc(NC(=O)/C=C/c2ccccc2Cl)cc1OCCN1CCC(NC2CC2)CC1	100	66	23
CCOC(=O)c1ccc(NC(=O)N(Cc2ccc(-c3ccc(CN4CCNCC4)cc3)cc2)Cc2cccnc2)cc1.O=C(O)C(F)(F)F	94	34	13
Nc1nc(N)c2c(Oc3cccnc3)cccc2n1	93	0	65
CCCCN(CCCC)C(=O)CC(O)c1cc2c(Cl)cc(Cl)cc2c2cc(C(F)(F)F)ccc12 (stereo not drawn)	92	68	0

Structure (SMILES)	Inhibition (Plasmodium falciparum [1]) [%]	Inhibition (Plasmodium falciparum [2]) [%]	Inhibition (HepG2) [%]
CCn1c(-c2nc(-c3ccnc(N4CCN(C)CC4)c3)cnc2N)nc2cc(S(C)(=O)=O)ccc21	100	76	44
O=C(O)C(F)(F)F.O=c1cc(NCCCNCc2cn(S(=O)(=O)c3ccccc3)c3ccccc23)[nH]c2ccccc12	91	29	17
COc1ccc2ncc(F)c(CCN3CC(O)C(CNCc4ccc5ccccc5c4)C3)c2n1.Cl (stereo not drawn)	100	78	57
Cc1c(C)c2c(c(C)c1O)CC[C@](C)(C(=O)N1CCC(CCN3CCC(c4c[nH]c5ccccc45)CC3)CC1)O2	99	74	31
O=C(/C=C/c1cccc2c1OCO2)Nc1ccnc2ccncc12	90	35	17
CCNC(=O)Nc1ccc(N(C)c2ccnc(Nc3ccc(CS(C)(=O)=O)cc3)n2)cc1.Cl	100	99	0
CCN(CCCN1CCCCC1)c1cc(C)nc(Nc2ccc(C)c(Br)c2)n1.O=C(O)C(F)(F)F	100	98	42
N=c1[nH]c2cccc3ccc4cccc1c4c32	100	69	26
Cc1ccc(C2(CN3CCC(NC(=O)c4cc[nH]n4)CC3)CCCCC2)cc1	97	96	0
Cc1nc(-c2ccc(C(F)(F)F)cn2)sc1C(=O)N1CCc2cc3nccc(N4CCN5CCC[C@H]5C4)c3cc21.Cl	100	72	5
CN1CCN(CCCN(Cc2ccc(-c3cccc(CNCc4ccc5c(c4)OCO5)c3)cc2)C(=O)NCCc2ccccc2)CC1.O=C(O)C(F)(F)F	98	85	36
COc1ccc(C=NNc2nc(O)cc(-c3ccccc3)n2)cc1OC	92	93	22
O=C(Nc1ccc(Cl)c(Cl)c1)Nc1ccccc1N1CCNCC1.O=C(O)C(F)(F)F	100	22	17
CCN(CC)CCCNc1ncc2c(-c3ccc(NC(=O)Nc4cc(C(F)(F)F)ccc4F)c(F)c3)nn(C)c2n1.O=C(O)C(F)(F)F	94	68	100
Cn1c(NC(=O)C2CCC(CNC(=O)c3ccc(O)c(-c4ccc(Cl)c(Cl)c4)c3)CC2)nc2ccccc21 (stereo not drawn)	99	100	40
O=C(NCCCN1CCC(NC(=O)c2ccc(-c3cccnc3)cc2)CC1)c1ccc(Cl)c(Cl)c1.O=C(O)C(F)(F)F	94	23	17
CC(Cc1ccc(C(=O)OC(c2ccccc2)c2ccccc2)cc1)NCC(O)c1ccccc1.Cl (stereo not drawn)	100	98	83
O=C(Cc1c[nH]cn1)Nc1cccc(-c2cccc(-c3nc4ccccc4[nH]3)c2)c1	97	60	24
CC(C)(C)OC(=O)Nc1cccc(-c2csc(NC(=N)N)n2)c1	97	83	4
Cc1cccc2nc(-c3ccc(-c4cccc(NC(=O)c5cnccc5C(F)(F)F)c4)cc3)[nH]c12	84	13	25
CCc1c(C(=O)NC2CCC(N3CCC(c4ccccc4C)CC3)CC2)[nH]c2ccc(OC)cc12 (stereo not drawn)	100	100	78

Structure (SMILES)	Inhibition (Plasmodium falciparum [1]) [%]	Inhibition (Plasmodium falciparum [2]) [%]	Inhibition (HepG2) [%]
CCCC(C)N(Cc1ccc(C(C)(C)C)cc1)C(=O)c1cccc(OC)c1 (stereo not drawn)	100	89	9
COc1ccc2nccc([C@@H](O)CN3CCC(NCc4ccc5c(c4)nnn5C(C)C)CC3)c2c1.O=C(O)C(=O)O	100	40	15
CNc1c2c(nc3ccc(NC(=O)CCCCCCc4ccccc4)cc13)CCCC2.Cl	100	82	0
CN(C)Cc1c(O)ccc2oc(Cc3ccccc3)cc12.Cl	99	94	0
Cc1cc(C)cc(OCC(O)CN(CCN2CCOCC2)C(=O)Nc2ccc(Br)cc2)c1.O=C(O)C(F)(F)F (stereo not drawn)	85	19	7
COc1ccc(-c2cnc3ccc(NCc4ccc(S(N)(=O)=O)cc4)nn23)cn1	98	98	16
CCCn1c(Sc2ccc(C#N)c([N+](=O)[O-])c2)nnc1-c1ccc(Cl)cc1	96	95	12
CN1CCCN(Cc2cccc(-c3cccc(NC(=O)c4cccc(Cl)c4)c3)c2)CC1.O=C(O)C(F)(F)F	96	20	17
COc1ccc(-c2cccc(NC(=O)c3ccc(C#N)cc3)c2)cc1CN1CCCC1.O=C(O)C(F)(F)F	98	15	30
Br.CC1(C)N=C(N)N=C(N)N1OCc1cccc2c1ccc1ccccc12	95	97	63
CCc1ccc(NC(=O)c2ccc(CN3CCCN(CC4CCCCC4)CC3)cc2)cc1.O=C(O)C(F)(F)F	96	48	48
CC1CCCCN1CCCNC(=O)c1cccc(-c2cc3cc(Cl)c(Cl)cc3[nH]2)c1.O=C(O)C(F)(F)F (stereo not drawn)	94	7	22
CCN(CC)CCN(Cc1ccc(-c2ccc(C(F)(F)F)cc2)cc1)C(=O)Cn1nc(-c2ccc(C(F)(F)F)cc2)ccc1=O	100	83	44
Cc1ccc(-n2nc3ccc(NC(=O)c4ccc([N+](=O)[O-])o4)cc3n2)cc1C	94	95	20
CC(C)n1ncc2c(C(=O)N3CCCC4CCCCC43)cc(C3CC3)nc21 (stereo not drawn)	99	92	7
Cc1sc2ncnc(Sc3nc4ccccc4[nH]3)c2c1C	99	100	14
COc1ccc2ncc(F)c(NC(=O)C3CCC(NCc4cc5c(F)cccc5[nH]4)CC3)c2n1.Cl (stereo not drawn)	91	29	39
Cc1ccccc1C1CCN(C2CCC(NC(=O)/C=C/c3ccc(Cl)cc3)CC2)CC1 (stereo not drawn)	99	25	78
Cl.NCCCOc1cnc(-c2ccccc2)c2nc(-c3nonc3N)n(CCc3ccccc3)c12	93	86	56
